Data from PubChem BioAssay (NCATS).
Results filed as inconclusive are left out. Values without a mark were called inactive. Activity calls are given as the source filed them. Calls come from the whole dose curve; as a rule, active = well fitted activation curve with a large enough effect; inconclusive = small, poorly fitted or top-dose-only effect; inactive = no such curve, though single readings can be large or run the other way. Square brackets hold non-standard residues; d marks the D form. Peptide text beside a SMILES is read from it. ξ: configuration not given here. ξPhe(βξ-Me) = CC(c1ccccc1)C(N)C(=O)O; GABA = NCCCC(=O)O

Target: Cellular tumor antigen p53 (Homo sapiens) (UniProt P04637)
Experiment: Primary qHTS for small molecule compounds that upregulate eGFP-tagged delta133p53alpha (in N-terminal) cells. (AID 2060322); note: nearly all actives have a fitted effect of over 75% in size;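 for activation: series mostly up to about 56 µM; 0% = DMSO vehicle and 100% = reference activator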
Conditions: NCI-H358 eGFP-delta133p53alpha fluorescence, 24 h; activation: hits give high values
How it was run: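 NCI-H358 cells pre-induced 24 h with 10 ng/ml doxycycline for eGFP-delta133p53alpha, plated dox-free and exposed 24 h at 37C to titrated compounds. Fixed, Hoechst-stained; gated GFP peak intensity by laser scanning cytometry, normalized to DMSO (0%) and 57.5 uM 5-azacytidine (100%).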
Potency is the fitted concentration of half-maximal effect.

Chain of Cellular tumor antigen p53 (Homo sapiens) (P04637 whole entry, looked up): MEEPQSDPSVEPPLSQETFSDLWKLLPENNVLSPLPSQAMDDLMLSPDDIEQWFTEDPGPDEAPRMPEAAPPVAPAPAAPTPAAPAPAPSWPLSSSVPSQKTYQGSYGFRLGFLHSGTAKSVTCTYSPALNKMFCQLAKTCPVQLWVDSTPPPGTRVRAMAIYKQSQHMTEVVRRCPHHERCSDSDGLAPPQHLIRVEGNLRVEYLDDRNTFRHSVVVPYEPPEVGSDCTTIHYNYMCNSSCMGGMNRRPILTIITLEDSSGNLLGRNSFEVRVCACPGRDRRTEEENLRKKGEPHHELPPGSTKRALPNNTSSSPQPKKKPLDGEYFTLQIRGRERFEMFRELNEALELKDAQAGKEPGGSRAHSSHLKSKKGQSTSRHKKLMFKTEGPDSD

Row | SMILES | Potency | activation [%]
1 | C=C1CC2OC(=O)C(COC)C2C(OC(=O)/C(C)=C\C)CC2(C)OC1=CC2=O (stereo not given) | 14.8 µM (active) | 
2 | Cn1nnc(-c2ccc(-c3ccc(N4C[C@H](CO)OC4=O)cc3F)cn2)n1 |  | -5.36
3 | O=C1CC[C@H](C(=O)N2CCCCC2)N1 |  | -6.33
4 | CC1(C)[C@@H](O)CC[C@]2(C)[C@H]3CC=C4[C@@H]5C[C@](C)(C(=O)O)CC[C@]5(C)CC[C@@]4(C)[C@]3(C)CC[C@@H]12 |  | 7
5 | C=C(C(=O)OC)C1C(O)CC2(C)C(O)CCC(=O)C2C1O (stereo not given) |  | -15.3
6 | COc1cc(/C=C2\CC[C@H]3COC[C@@H](c4cc(F)c(F)c(F)c4)N3C2=O)ccc1-n1cnc(C)c1 |  | -13.7
7 | C=C1CCC2C(C)(C(=O)O)CCCC2(C)C1CC/C(=C\CO)CO (stereo not given) |  | 3.57
8 | C=CC1(C)CC(O)C2(CCC3C(C)(C(=O)O)CCCC3(C)C2=O)C1 (stereo not given) |  | -2.29
9 | CCc1ccc(Cc2ccc3c(c2)[C@]2(OC3)O[C@H](CO)[C@@H](O)[C@H](O)[C@H]2O)cc1 |  | 7
10 | COC1(CC(C)C)NC(=O)C(O)(Cc2ccccc2)NC1=O (stereo not given) |  | -16.8
11 | COC(=O)c1ccc(N2CCN(C)CC2)c(NC(=O)c2cccc(OC)c2)c1 |  | 9
12 | C=CC(C)(O)CC/C=C(\C)C(=O)OC1CC2(C(=O)O)CCC3(C)C(=CCC4C5(C)CCC(OC6OC(COC7OCC(O)C(O)C7O)C(O)C(OC7OCC(O)C(O)C7O)C6OC6OC(CO)C(O)C(O)C6OC6OCC(O)C(O)C6O)C(C)(C)C5CCC43C)C2CC1(C)C (stereo not given) |  | -7.14
13 | COc1c2c(c(C)c3c1C(=O)OC3)OC1(C)CC(O)C34OC(OC)(CC(OC(C)=O)C3(C)C1C2)OC4(C)C (stereo not given) |  | -5.36
14 | C=C1CC[C@]2(C(=O)O[C@@H]3O[C@H](CO)[C@@H](O)[C@H](O)[C@H]3O)CC[C@]3(C)C(=CCC4[C@@]5(C)C[C@H](O)[C@@H](O[C@@H]6O[C@H](C(=O)O)[C@@H](O)[C@H](O)[C@H]6O)[C@](C)(C=O)C5CC[C@]43C)C2C1 (stereo not given in full) |  | -11.6
15 | CC(C)C1=CCC(C)(O)C(OC2OC(CO)C(O)C(O)C2O)C1 (stereo not given) |  | -17.6
16 | COC(=O)C1=CO[C@@H](O[C@@H]2O[C@H](CO)[C@@H](O)[C@H](O)[C@H]2O)[C@H]2[C@@H]1[C@H](O)C[C@]2(C)O |  | 3.57
17 | CC(=O)OC1C=C(C(=O)O)C2(CO)CCC(C)C(C)(CCc3ccoc3)C2C1 (stereo not given) |  | -25.2
18 | COC(=O)C1=CO[C@@H](O[C@@H]2O[C@H](CO)[C@@H](O)[C@H](O)[C@H]2O)/C(=C\CO)[C@@H]1CC(=O)OCCc1ccc(O)cc1 |  | -20.6
19 | C[C@@H]1C(=O)OC[C@H]2C(C(=O)O)=C[C@@H]3CC(C)(C)C[C@]312 |  | -6.87
20 | COc1c(/C=C/C(C)(C)O)ccc2c1C(=O)OCc1cc(C)cc(O)c1O2 |  | -12.5

Row | SMILES | Potency | activation [%]
21 | CO[C@@H]1[C@H](O)CCC2(CO2)[C@H]1[C@@]1(C)O[C@@H]1CC=C(C)C (stereo not given in full) |  | 0.763
22 | CC1CCC2(C)CCC3(C)C(=CCC4C5(C)CCC(O)C(C)(C(=O)O)C5CCC43C)C2C1C (stereo not given) |  | 19.6
23 | C=C1C[C@@]23CC[C@@H]4[C@](C)(C(=O)O)CCC[C@@]4(C)C2=CC[C@H]1C3 |  | 0.763
24 | CC(=O)OC[C@@]12[C@H](O)C[C@@H](C)[C@]3(C[C@@H](c4ccoc4)OC3=O)[C@H]1C[C@H](O)C[C@]21CO1 |  | 27.5
25 | CC1=CC(=O)[C@@]2(C(C)C)C[C@@H]12 |  | 17.7
26 | CC1(C)CCCC2(C)C(CO)C(CO)=CCC12 (stereo not given) |  | -3.82
27 | COC(=O)[C@]12C(=O)C(C)=C(O)[C@@]1(C)C(C)=CC1[C@@]34CC[C@@H](OC(C)=O)C(C)(C)C3[C@H](C[C@]12C)OC4=O (stereo not given in full) |  | 2.29
28 | O=C(Nc1nc2cc(C(F)(F)F)cc(NC3CC3)n2n1)c1cccnc1 | 4.78 µM (active) | 
29 | COc1cc2c(c(OC)c1O)C(c1ccc(O)cc1)C1C(=O)OC3C(COC(=O)C1=C2)OC(CO)(OC1OC(COC(=O)/C=C/c2ccc(OC4OC(C)C(O)C(O)C4O)cc2)C(O)C(O)C1O)C3O (stereo not given) |  | 23.2
30 | CC(CCO)CCC1C2(C)CCCC(C)(C)C2CC[C@@]1(C)O (stereo not given in full) |  | 18.3
31 | CC1CC[C@]2(C(=O)O)CC[C@]3(C(=O)O)C(=CCC4[C@@]5(C)CC[C@H](OC6OC(C)C(O)C(OC7OC(CO)C(O)C(O)C7O)C6O)C(C)(C)C5CC[C@]43C)C2C1C (stereo not given in full) |  | -8.04
32 | CC1(C)CC[C@]2(C(=O)OC3OC(CO)C(O)C(O)C3O)CC[C@]3(C)C(=CCC4[C@@]5(C)C[C@@H](O)[C@H](OC6OC(C(=O)O)C(O)C(O)C6O)C(C)(C)C5CC[C@]43C)[C@@H]2C1 (stereo not given in full) |  | -2.29
33 | COC1OC(=O)C2=C1C1(C)CCCC(C)(C)C1CC2O (stereo not given) |  | -8.04
34 | C=C1CC[C@H]2[C@@H](/C=C(\C)C(=O)[C@@]3(OC(C)=O)C[C@H](C)[C@H](OC(C)=O)[C@@H]3[C@H]1OC(C)=O)C2(C)C |  | -20.6
35 | CC1NC(=O)CCCNC(=O)C(Cc2c[nH]c3ccccc23)NC(=O)C(C)NC(=O)C(C(C)C)NC(=O)C(C(C)c2ccccc2)NC(=O)C(C(C)C)NC1=O (stereo not drawn) (cyclo([GABA]AV[ξPhe(βξ-Me)]VAW); configuration not given here) |  | 6.11
36 | O=C1NC2CCc3nc4ccccc4c(=O)n3C2=Nc2ccccc21 (stereo not given) |  | -8.93
37 | CC1(C)CC2C3=CCC4C5(C)CCC(OC6OC(CO)C(O)C(OC7OC(CO)C(O)C(OC8OC(CO)C(O)C(OC9OC(COC%10OC(CO)C(O)C(O)C%10O)C(O)C(O)C9O)C8O)C7O)C6O)C(C)(C)C5CCC4(C)C3(C)CCC2(C(=O)O)CC1O (stereo not given) |  | -24.4
38 | CNc1cccc(CCOc2ccc3c(c2)CN(CC(F)(F)F)C(=O)[C@H](CC(=O)O)C3)n1 |  | 2.86
39 | CC1CC(=O)C2=C(CCC3(O)C(O)c4c(O)cccc4C(=O)C23O)C1 (stereo not given) |  | 12.2
40 | C=C(C)C(C)C1OC23CC4(CO2)C(CCC2C5(C)CCC(OC6OCC(O)C(OC7OC(CO)C(O)C(OC8OCC(O)C(O)C8O)C7O)C6OC6OC(CO)C(O)C6O)C(C)(C)C5CCC24C)C3C(C)(O)C1OC(C)=O (stereo not given) |  | -19.8
